Experimental findings from PubChem BioAssay are described below.

Values joined by “and” are separate entries in the source; they are usually repeats but may differ in a detail not shown here. Equal entries are not always repeated. Active and inactive are the calls of the source.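 Rule for the calls: active = thallium flux through the channel raised or lowered by more than 3 SD from vehicle-only wells, actives on both sides; inactive = the rest.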

This assay relates to F380Y/beta2Delta. As to the kind of experiment: BK channel mutant inhibitors and activators – cell-based, U2OS BacMam, thallium flux, beta subunits, selectivity assay, profiling panel (AID 1259406).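 Note: initial slope of Thallos dye fluorescence rise after thallium is added; log ratio against the mean of 0.3% DMSO vehicle wells on the same plate.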 The note with it: U2OS BacMam BK variants, at 30 µM.
As for `OCCN1CCN(CCCN2c3ccccc3Sc3ccc(C(F)(F)F)cc32)CC1`, the log fold change Tl+ flux is 0.167 (active). The result for `NS(=O)(=O)c1cc2c(cc1Cl)NC=NS2(=O)=O` reads -0.00499 (inactive); that for `O=C1C(CCS(=O)c2ccccc2)C(=O)N(c2ccccc2)N1c1ccccc1` (centres undefined), 0.0447 (inactive). For `Cc1ccc(-c2cc(C(F)(F)F)nn2-c2ccc(S(N)(=O)=O)cc2)cc1` the value was -0.0192 (inactive). For `CN[C@H]1CC[C@@H](c2ccc(Cl)c(Cl)c2)c2ccccc21`, the log fold change Tl+ flux is 0.62 (active) and 0.894 (active). For `Cc1ccccc1C(OCCN(C)C)c1ccccc1` (centres undefined) the value was 0.0734 (inactive) and 0.0188 (inactive). `CCc1nc(N)nc(N)c1-c1ccc(Cl)cc1`: the log fold change Tl+ flux is 0.0521 (inactive). For `COc1cc2nc(N(C)CCCNC(=O)C3CCCO3)nc(N)c2cc1OC` (centres undefined) the value was 0.0311 (inactive); for `CN(C)CCOC(c1ccc(Cl)cc1)c1ccccn1` (centres undefined), 0.0734 (inactive); for `N[C@@H](C(=O)N[C@@H]1C(=O)N2C(C(=O)O)=C(Cl)CS[C@H]12)c1ccccc1`, -0.0661 (inactive). For `Nc1ncn([C@@H]2O[C@H](CO)[C@@H](O)[C@H]2O)c(=O)n1` the value was 0.0239 (inactive); for `NCc1ccc(S(N)(=O)=O)cc1`, -0.0418 (inactive); for `Cc1ncc([N+](=O)[O-])n1CC(C)O` (centres undefined), -0.00369 (inactive). The result for `Cc1ccc(C)c(OCCCC(C)(C)C(=O)O)c1` reads 0.0499 (inactive); that for `CN1CCCC(n2nc(Cc3ccc(Cl)cc3)c3ccccc3c2=O)CC1` (centres undefined), 0.144 (active). Take `NS(=O)(=O)c1cc2c(cc1C(F)(F)F)NC(Cc1ccccc1)NS2(=O)=O` (centres undefined): the log fold change Tl+ flux was 0.0485 (inactive).

For `COC1=CC(=O)C[C@@H](C)[C@]12Oc1c(Cl)c(OC)cc(OC)c1C2=O`, the log fold change Tl+ flux is 0.0194 (inactive).

Take `Cc1cn([C@H]2C[C@H](N=[N+]=[N-])[C@@H](CO)O2)c(=O)[nH]c1=O`: the log fold change Tl+ flux is 0.00186 (inactive). As to `CN(CCOc1ccc(CC2SC(=O)NC2=O)cc1)c1ccccn1` (centres undefined), the log fold change Tl+ flux is -0.0425 (inactive) and 0.0999 (inactive). For the compound `COc1ccc(OC)c(C(O)CNC(=O)CN)c1` (centres undefined), the log fold change Tl+ flux is -0.0267 (inactive).

Consider `OC(CCN1CCCC1)(c1ccccc1)C1CCCCC1` (centres undefined), for which the log fold change Tl+ flux was 0.106 (active). The result for `NC(=O)N1c2ccccc2CC(=O)c2ccccc21` reads -0.0162 (inactive).

For `CCCNCC(O)COc1ccccc1C(=O)CCc1ccccc1` (centres undefined), the log fold change Tl+ flux was 0.0815 (active). Consider `C/C=C/C(=O)N(CC)c1ccccc1C`, for which the log fold change Tl+ flux is -0.0171 (inactive). For `CCCCCCNC(=O)n1cc(F)c(=O)[nH]c1=O`, the log fold change Tl+ flux was -0.0543 (inactive). For `NC(=O)c1cnccn1` the value was -0.0799 (active); for `CN(C)CCc1c[nH]c2ccc(C[C@H]3COC(=O)N3)cc12`, -0.0158 (inactive); for `COc1ccccc1OCC(O)COC(N)=O` (centres undefined), -0.0478 (inactive).

As for `COC(=O)Nc1nc2ccc(C(=O)c3ccccc3)cc2[nH]1`, the log fold change Tl+ flux is -0.00923 (inactive). On to `CCn1cc(C(=O)O)c(=O)c2cc(F)c(N3CCN(C)CC3)cc21`, for which the log fold change Tl+ flux is -0.0112 (inactive). In the case of `Cn1cnc([N+](=O)[O-])c1Sc1ncnc2nc[nH]c12`, the log fold change Tl+ flux is -0.0522 (inactive). The result for `c1ccc2[nH]c(-c3cscn3)nc2c1` reads -0.00898 (inactive); that for `Cc1onc(-c2c(Cl)cccc2Cl)c1C(=O)N[C@@H]1C(=O)N2[C@@H]1SC(C)(C)[C@@H]2C(=O)O`, -0.00879 (inactive); that for `Clc1ccc2c(c1)C(N1CCNCC1)=Nc1ccccc1O2`, 0.148 (active). Consider `CO[C@@]1(NC(=O)Cc2cccs2)C(=O)N2C(C(=O)O)=C(COC(N)=O)CS[C@@H]21`, for which the log fold change Tl+ flux is -0.00432 (inactive). On to `CCc1cccc2c3c([nH]c12)C(CC)(CC(=O)O)OCC3` (centres undefined), for which the log fold change Tl+ flux was -0.0224 (inactive).

Turning to `CC(C)(C)NCC(O)COc1cccc2c1C[C@H](O)[C@H](O)C2` (some centres undefined), the log fold change Tl+ flux was 0.0306 (inactive). The result for `O=S(=O)(O)CCS` reads 0.0371 (inactive); that for `O=c1[nH]cc(F)c(=O)[nH]1`, -0.0613 (inactive).
